An excerpt weighted towards active compounds, which were near 12% of everything screened.
G9a block = inhibitors of human histone lysine methyltransferase G9a; AID 504332; Potency, µM (series often up to 102 µM), usual class: inhibitors; Q96KQ7; actives 8.8% (n = 350,000); G9a H3K9 monomethylation, AlphaScreen, 2 h; also: nearly all actives have a fitted effect of over 75% in size
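G9a (20 nM) was preincubated 15 min with compound, then reacted 2 h at room temperature with 500 nM biotin-H3K9 peptide and 20 µM SAM. Monomethyl-H3K9 detected by AlphaScreen using anti-H3K9me1 antibody.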
BAZ2B inh = BAZ2B (human) inhibition; AlphaScreen BAZ2B-H3K14Ac peptide displacement; Q9UIF8; actives 4.4% (n = 360,000); AID 504333; Potency, µM (titrated, usually from 114 µM), most hits filed as inhibitors; also: nearly all actives have a fitted effect of over 60% in size
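AlphaScreen displacement of biotin-H3(5-23)K14Ac peptide (50 nM final) from BAZ2B (50 nM final) in PBS pH 7.4, 0.01% Tween-20; complex preformed 30 min RT, then compounds (top 110 uM) 30 min RT, beads 20 min dark.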
Sfp inh = inhibitors of Bacillus subtilis Sfp phosphopantetheinyl transferase; Q9F4F7; Biochemical Sfp PPTase activity, qHTS; Potency, µM, usual class: inhibitors; actives 3.5% (n = 310,000);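 also: the enzyme is Sfp with the accession as filed and its product quenches rhodamine fluorescence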
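Step 1, compound plus 15 nM Sfp-PPTase, 15 min, room temperature. Step 2, add rhodamine-CoA (5 uM) and BHQ-2-YbbR (12.5 uM). Step 3, read 525/598 nm fluorescence at 0 and 30 min.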
JMJD2A Tudor = inhibitors of human JMJD2A Tudor domain | AlphaScreen JMJD2A-Tudor / H3K4me3 peptide binding | actives 4.4% (n = 390,000) | O75164 | Potency, µM (doses to about 114 µM), actives largely listed as inhibitors; also: nearly all actives have a fitted effect of over 50% in size
HP1b binding inh = HP1-beta chromodomain-methylated histone interaction inhibition; P83916; AlphaScreen HP1-beta / biotin-H3K9me3 peptide binding; Potency, µM (top dose mostly 114 µM), usual class: inhibitors; actives 0.56% (n = 390,000); AID 540317; also: nearly all actives have a fitted effect of over 70% in size
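HP1-beta protein (50 nM final) preincubated 30 min at room temperature with biotinylated H3(1-18)K9me3 peptide (50 nM) in PBS pH 7.4, 0.01% Tween-20, then compound added for 30 min. AlphaScreen streptavidin donor/nickel chelate acceptor beads (10 ug/mL final), 30 min dark, luminescence read.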
Of the large screens only hits and unclear results are named; the others gave an inactive call; ! = a repeat was not active. Calls follow the shape of the dose curve; as a rule, active = well fitted curve in the direction sought with a large enough effect; inconclusive = small, poorly fitted or top-dose-only effect, or another doubt; inactive = no such curve, though single readings can be large; an effect the other way counts as inactive or inconclusive.

Cc1ccc(NC(=O)CCC(=O)N2CCN(S(=O)(=O)c3ccc(C)cc3)CC2)cc1	none (no result: Sfp inh)
O=C(c1ccc2c(c1)N(Cc1ccc(Cl)cc1)C(=O)c1ccccc1S2=O)N1CCN(c2ccccc2F)CC1 (configuration not stated)	none (no result: Sfp inh)
O=C(O)C1CC=CCC1C(=O)N1CCc2ccccc21 (configuration not stated)	G9a block 13µM, BAZ2B inh inconclusive, JMJD2A Tudor inconclusive
CCCCCCN1N=C(C)C(C(=O)c2ccc(Cl)cc2)C1=O (configuration not stated)	JMJD2A Tudor inconclusive
CCOc1ccc(NC(=O)CN(C)C(=O)c2cc(S(=O)(=O)N3CCCCC3)ccc2C)cc1OCC	none (no result: Sfp inh)
N#Cc1ccccc1S(=O)(=O)N1CCN(c2nc(-c3cccnc3)nc3ccccc23)CC1	G9a block 50µM, JMJD2A Tudor inconclusive (no result: Sfp inh)
CC(C)(C)c1ccc(C(=O)NC2(C(F)(F)F)NC(=O)N(CCc3ccccc3)C2=O)cc1 (configuration not stated)	none (no result: Sfp inh)
CSc1cccc(NC(=O)Cn2ncn3c(cc4ccccc43)c2=O)c1	none (no result: Sfp inh)
CCSc1ncc(/C=N/Nc2ccc(F)cc2)n1C	G9a block 25µM, BAZ2B inh inconclusive, JMJD2A Tudor inconclusive
Cc1ccc(C(=O)N/C(=C\c2cn(S(=O)(=O)N(C)C)c3ccccc23)C(=O)NCCCn2ccnc2)cc1	BAZ2B inh inconclusive, JMJD2A Tudor inconclusive, HP1b binding inh 50µM!
COc1cc(OC)cc(-c2nnc(SCC(=O)N3CCCC3)o2)c1	none
Cc1cccnc1NC(=O)CSc1nnc(CNC(=O)c2cccc([N+](=O)[O-])c2)n1C	none
Cc1cccc2cc(CN(Cc3cccnc3)C(=S)NCCCN(C)C)c(=O)[nH]c12	G9a block inconclusive, BAZ2B inh inconclusive, JMJD2A Tudor 13µM
CCOc1ccc(C(C)=O)cc1COc1ccc(C)nc1[N+](=O)[O-]	none
Cc1[nH]n(-c2ccccc2)c(=O)c1C(=O)c1ccc([N+](=O)[O-])cc1	G9a block 50µM
Cc1cc(C)c2nc(N(CCCN(C)C)C(=O)c3ccc4c(c3)OCCO4)sc2c1	G9a block 50µM, JMJD2A Tudor inconclusive (no result: Sfp inh)
COc1ccccc1CNC(=O)c1ccc2c(c1)N(Cc1c(F)cccc1Cl)C(=O)CS2	none (no result: Sfp inh)
COc1cc(N2CCCC2)c(OC)cc1/C=C(/C#N)c1cccc(F)c1	G9a block inconclusive, BAZ2B inh 22µM, Sfp inh inconclusive, JMJD2A Tudor 20µM, HP1b binding inh inconclusive
CCCCC1=CC2=C(c3ccco3)C(=O)C(C)(OC(=O)c3ccc(OC)cc3)C(=O)C2=CN1CCc1ccccn1 (configuration not stated)	BAZ2B inh inconclusive, Sfp inh 56.2µM!, JMJD2A Tudor inconclusive
CCN(CC)CCN(C(=O)c1ccc(S(=O)(=O)N(C)C2CCCCC2)cc1)c1nc2ccc(OC)cc2s1	G9a block inconclusive, JMJD2A Tudor inconclusive
Cc1ccc(Cl)cc1N(C)C(=O)c1noc2c1CCCCC2	none (no result: Sfp inh)
Cc1cccc(NC(=O)CNC(=O)c2cc(C3CC3)nn2-c2ccccc2)c1C	G9a block 50.1µM (no result: Sfp inh)
Cc1sc2ncnc(SCC(=O)NC(=O)NCc3ccco3)c2c1C	G9a block 50µM, BAZ2B inh inconclusive
Cc1cccc(NC(=O)CSc2nnc(-c3cccs3)o2)c1	none (no result: Sfp inh)
CC(C)Cc1ccc(C(=O)Nc2ccc(Cc3ccncc3)cc2)o1	none
Cc1cc(C)c(Cn2cnc3ccccc32)c(C)c1	G9a block 45µM
COc1ccc(N2CCN(C(=O)COC(=O)c3oc4ccccc4c3C)CC2)cc1	G9a block inconclusive, BAZ2B inh inconclusive, JMJD2A Tudor inconclusive (no result: Sfp inh)
Cc1ccccc1NC(=O)c1ccc(F)c(S(=O)(=O)NC2CCCC2)c1	none (no result: Sfp inh)
Cc1ccccc1NCC(=O)N/N=C/c1ccc([N+](=O)[O-])cc1	G9a block inconclusive
Cc1ccc(C)c2[nH]c(=O)c(CN(Cc3nnnn3C3CCCCC3)CC3CCCO3)cc12 (configuration not stated)	G9a block inconclusive, Sfp inh 79µM
Cc1cc(OCC(=O)OCC(=O)NC2CCCCC2C)ccc1Cl (configuration not stated)	none (no result: Sfp inh)
Cc1ccc(OCC(=O)N(C)CC(=O)NCc2ccco2)c(Br)c1	G9a block 56µM, BAZ2B inh 50µM, JMJD2A Tudor 35µM, HP1b binding inh inconclusive (no result: Sfp inh)
CCCCC(=O)Nc1ccccc1C(=O)OCc1cc(=O)n2nc(C3CCCCC3)sc2n1	none (no result: Sfp inh)

Bioassay records deposited in PubChem by National Center for Advancing Translational Sciences (NCATS).
